High-throughput results from PubChem BioAssay.
Kir21 inh = inhibitors of mouse Kir2.1 inward-rectifier potassium channel; P35561; HEK293-Kir2.1, FluxOR thallium flux fluorescence; stronger effect = lower value; B-score at 10 µM; 0.85% of 310,000 active; AID 1672;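 active means fluorescence ratio B-score at or below minus 3 SD of library scores, with starting-brightness B-score within 2 SD, cut at about -4.2 in these data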;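 further: channel flux triggered by added potassium and thallium sulfate stimulus; B-score of peak minus minimum fluorescence over baseline after thallium stimulus; more negative B-score means stronger Kir2.1 block with less thallium influx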
Target sequence (P35561 whole entry, looked up): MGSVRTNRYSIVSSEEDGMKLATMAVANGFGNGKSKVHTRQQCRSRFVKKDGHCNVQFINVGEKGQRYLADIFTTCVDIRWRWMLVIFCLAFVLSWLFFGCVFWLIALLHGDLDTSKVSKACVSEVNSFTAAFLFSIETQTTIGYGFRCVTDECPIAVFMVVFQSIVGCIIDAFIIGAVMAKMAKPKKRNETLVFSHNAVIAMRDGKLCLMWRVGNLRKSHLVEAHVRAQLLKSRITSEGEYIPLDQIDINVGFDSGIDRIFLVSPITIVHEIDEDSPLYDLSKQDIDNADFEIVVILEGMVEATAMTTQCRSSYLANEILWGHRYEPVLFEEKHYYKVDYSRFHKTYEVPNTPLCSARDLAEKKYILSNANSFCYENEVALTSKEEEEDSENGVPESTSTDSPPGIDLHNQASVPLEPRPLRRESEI
Rce1 inhib = inhibitors of yeast Ras-converting enzyme; yeast membranes, quenched prenylated peptide cleavage fluorescence; calls only; 0.27% of 290,000 active;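 active means fall in fluorescence gain of 50% or more versus controls, with final raw signal at or below 3038400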;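 further: plate controls were neutral control wells for no effect and wells lacking membranes for full effect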
PfM18AAP inh-1 = blocks P. falciparum M18 aspartyl aminopeptidase. recombinant PfM18AAP, H-Glu-NHMec fluorogenic cleavage. inhibition, % at 7.35 µM. 1.2% of 290,000 active. AID 1822;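 active means inhibition above the campaign mean inhibition over all tested compounds plus 3 SD, cut at about 28% in these data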;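 further: 0% = plate median of test compound wells and 100% = 2 mM ZnCl2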
DNA FID counter = fluorescent intercalator displacement, NS3 helicase counter-screen. AID 1845. 0.17% of 290,000 active. inhibition, % at 7.9 µM. DNA fluorescent intercalator displacement, fluorescence; in the data active means inhibition above about 37%;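 further: 0% = vehicle and 100% = reference compound; higher means more ethidium bromide displaced from hairpin DNA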
PfM18AAP inh-2 = confirmation of Plasmodium falciparum M18 aspartyl aminopeptidase inhibitors; shares compounds with PfM18AAP inh-1; recombinant PfM18AAP, H-Glu-NHMec fluorogenic cleavage; inhibition, % at 7.35 µM; 28% of 2,400 active; AID 2170;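 active means mean inhibition over replicate wells above the hit cutoff set for the earlier primary screen, cut at about 29% in these data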;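 further: 0% = median of test compound wells and 100% = 2 mM ZnCl2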
CTSL1 confirm = Cathepsin L (human) inhibition, confirmation; shares compounds with PfM18AAP inh-1; purified cathepsin L1, Z-Leu-Arg-MCA fluorescence; inhibition, % at 5.96 µM; 2,400 tested, under 10 active; AID 2178;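 active means average inhibition across replicates above the hit cutoff set in the earlier primary screen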;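 further: 0% = median of test compound wells and 100% = Z-Phe-Ala-diazomethylketone 1 µM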
An asterisk follows results filed as active; i = inactive; . = no result given. Rows were chosen to be rich in hits. Some 2.3% of all compounds tested hit in one or more screens of this group.

SMILES	Kir21 inh	Rce1 inhib	PfM18AAP inh-1	DNA FID counter	PfM18AAP inh-2	CTSL1 confirm
N#C/C(=C\c1cc(O)c(O)c(O)c1)C(N)=O	-0.62	i	60.5*	-1.7	26.5	1.0
CC(C)n1cc(C(=O)NC2CC(C)(C)Cc3c2cnn3-c2ccccc2)cn1 (configuration not stated)	-0.59	i	1.9	-44.7	.	.
CCn1c(=S)sc2c(=O)n(CC(=O)Nc3ccc(Cl)cc3)c(C)nc21	-0.38	i	1.1	-0.4	.	.
Cc1cc(N2CCCC2)ccc1/C=N/n1cnnc1	-0.47	i	32.0*	-9.8	3.0	1.7
Cc1c(C(=O)N(Cc2ccc(F)cc2)C2CCS(=O)(=O)C2)oc2ccccc12 (configuration not stated)	-0.91	i	4.6	-36.0	.	.
Fc1cccc(C[n+]2csc3ccccc32)c1	-0.09	i	34.2*	-13.3	6.0	0.4
CC(C)NC[C@@H](O)c1ccc(O)c(O)c1	0.97	i	60.9*	0.5	55.7*	-2.5
Cc1cc(NNC(=O)Nc2cccc(Cl)c2)nc2c1c(C)nn2C	0.07	i	39.0*	-23.4	27.8	2.8
Cc1ccc(C(C)C)c(OCC(=O)NN=C(CCl)CCl)c1	-0.21	i	5.3	-2.8	.	.
COc1cc(/C=C/C(=O)O)cc(S(=O)(=O)Nc2ccc3nc(C)sc3c2)c1OC	0.97	i	38.1*	-34.1	-6.4	2.4
COc1cccc(-n2c(Cn3nc(C(F)(F)F)cc3C)n[nH]c2=S)c1	0.32	i	8.0	-3.9	.	.
COc1ccc(-c2ccc(NS(=O)(=O)c3cc([N+](=O)[O-])ccc3C)cc2)nn1	-0.2	i	4.5	-14.4	.	.
Cc1ccc(-c2cn3c(=S)[nH]nc3s2)cc1	1.27	i	64.0*	-6.8	46.0*	1.4
CCCCNC(=O)NC1(C(F)(F)F)Oc2ccccc2O1	2.64	i	81.0*	-2.3	-26.1	-6.7
CCOC(=O)NC1(Nc2ccc(C)cc2)Oc2ccccc2O1	-1.34	i	57.9*	-2.0	59.7*	-2.6
O=c1c2cn[nH]c2[nH]c(=S)n1-c1cccc2ccccc12	-0.48	i	51.2*	-2.7	3.9	1.6
N#Cc1c(-c2ccccc2)nc(SCC(=O)N2c3ccccc3Sc3ccccc32)[nH]c1=O	1.18	i	7.2	-7.7	.	.
O=C1N(c2ccc(Cl)c(Cl)c2)CN(Cc2ccccc2)CN1n1cnnc1	-1.13	i	70.2*	3.0	55.4*	0.7
Cc1cc(C(=O)CSc2nc(N)cc(N)n2)c(C)n1C1CC1	-0.92	i	36.4*	-7.1	-15.2	2.2
CNS(=O)(=O)c1cccc(C(=O)NCC(c2cccs2)N2CCOCC2)c1 (configuration not stated)	-0.91	.	.	.	.	.
CN(C)CCN(C(=O)c1ccc2c(c1)OCCO2)c1nc2ccc(Cl)cc2s1	1.84	i	-3.0	8.5	.	.
COc1ccc2c(c1)[nH]c1c(N3CCN(Cc4ccc5c(c4)OCO5)CC3)ncnc12	-1.18	i	9.0	14.7	.	.
Cn1cnnc1SCCNS(=O)(=O)c1cccc([N+](=O)[O-])c1	2.11	i	0.6	-0.5	.	.
CSc1ccccc1NC(=O)CN(C)Cc1cccc(Cl)c1	-1.59	i	1.8	3.7	.	.
Oc1ccc(Cl)cc1N=Nc1ccccc1	-0.48	i	3.3	1.6	.	.
SMILES	Kir21 inh	Rce1 inhib	PfM18AAP inh-1	DNA FID counter	PfM18AAP inh-2	CTSL1 confirm
Nc1ccccc1Nc1cc(-c2ccccc2)[nH]n1	0	i	39.3*	-3.8	-27.4	4.0
COc1ccc(Nc2nc3c([nH]2)c(=O)[nH]c(=O)n3C)cc1	0.75	i	35.0*	6.9	11.6	1.3
O=C(CCl)Nc1c2c(nn1-c1ccccc1)CSC2	-0.02	i	12.4	-0.5	.	.
O=C(CN(Cc1ccco1)S(=O)(=O)c1ccccc1)N/N=C/c1ccccc1C(=O)O	1.6	i	16.5	-29.7	.	.
CC(=O)Nc1ccc(S(=O)(=O)N2CCC(N3CCCCCC3)CC2)cc1	-0.09	i	2.0	2.3	.	.
Cc1ccc(S(=O)(=O)c2c(C)cc(C)[nH]c2=O)c(C)c1	0.47	i	-3.0	-2.8	.	.
CN(C)S(=O)(=O)c1ccc2nnn(O)c2c1	-0.02	i	-4.5	2.8	.	.
NC(=O)c1ccc(N2CCN(c3ccccc3O)CC2)c([N+](=O)[O-])c1	-2.02	i	36.4*	3.0	-7.9	-4.0
